According to PubChem BioAssay (Tox21):
Inconclusive results are not listed. Entries that show only a call come without a potency. A number with no mark means an inactive call. The source made the active and inactive calls. Unless noted, the call rests on the fitted dose curve.

Experiment: qHTS assay to identify small molecule agonists of the NFkB signaling pathway - cell viability counter screen (AID 1159515); further: nearly all actives have a fitted effect of over 55% in size; further: potency means the concentration at half of the fitted maximal effect
Details: NFkB-bla ME-180 viability, CellTiter-Glo luminescence, 5 h; series mostly up to 61 µM
How it was run: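 NFkB-bla ME-180 cells, 2,000/well, were plated overnight at 37 C, 5% CO2, then exposed to compounds in DMSO for 5 hr. After the bla FRET read, CellTiter-Glo was added to the same wells; luminescence was read after 30 min at room temperature.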
With CC(=O)[C@H]1CC[C@H]2[C@@H]3CCC4=CC(=O)CC[C@]4(C)[C@H]3CC[C@]12C the Potency was “inactive”.
For COC(=O)c1ccccc1OC, the Potency was “inactive”.
In the case of c1cnccn1, the Potency is reported as “inactive”.
For COc1cc2nc(N3CCN(C(=O)c4ccco4)CC3)nc(N)c2cc1OC, the Potency was “inactive”.
In the case of O=[N+]([O-])c1ccc(F)c(Cl)c1, the Potency is reported as “inactive”.
In the case of CCCC[P+](C)(CCCC)CCCC, the Potency is reported as “inactive”.
With Cc1nc2n(c(=O)c1CCN1CCC(c3noc4cc(F)ccc34)CC1)CCCC2 the Potency was “inactive”.
In the case of O[C@@H]([C@H](O)[C@H](O)CBr)[C@H](O)CBr, the Potency is reported as “inactive”.
For [Cu+], the Potency was “inactive”.
With Cc1ccc(O)c(O)c1 the Potency was “inactive”.
With O=C(O)c1ccc2cc(C(=O)O)ccc2c1 the Potency was “inactive”.
In the case of CCCCCCOC(=O)C(C)CC (stereo unspecified), the Potency is reported as “inactive”.
For O=[N+]([O-])c1ccc(O)cc1C(F)(F)F, the Potency was “inactive”.
For O=c1[nH]c2ccccc2n1CCCN1CCN(C(c2ccccc2)c2ccccc2)CC1, the Potency was “inactive”.
With C=Cc1cccc(C)c1 the Potency was “inactive”.
In the case of c1ccc(C(O[C@@H]2CCCN(CCc3ccc4c(c3)OCO4)C2)c2ccccc2)cc1, the Potency is reported as “inactive”.
In the case of O=C(/C=C/c1ccc(O)c(O)c1)O[C@@H](C(=O)O)[C@@H](OC(=O)/C=C/c1ccc(O)c(O)c1)C(=O)O, the Potency is reported as “inactive”.
In the case of CCc1cccc(CC)c1NC(=O)CN(CC(=O)O)CC(=O)O, the Potency is reported as “inactive”.
For CCO[C@@H]1O[C@H](C(COCc2ccccc2)OCc2ccccc2)[C@H](OCc2ccccc2)[C@H]1O (stereo partly specified), the Potency was 21.3 µM (active).
For CCCc1ccc(OCC(=O)N2CCN(C(=O)COc3ccc(CCC)cc3OC)CC2)c(OC)c1, the Potency was “inactive”.
For CCCCCCCC, the Potency was “inactive”.
With COC1=C(OC)C(=O)C(CCCCCCCCCCO)=C(C)C1=O the Potency was “inactive”.
For CC(C)CCOC(=O)/C=C/c1ccccc1, the Potency was “inactive”.
With CCCCN(CCCC)CC(O)c1cc(Cl)cc2c1-c1ccc(Cl)cc1/C2=C/c1ccc(Cl)cc1 (stereo unspecified) the Potency was “inactive”.
In the case of COc1ccc(-c2coc3cc(O)ccc3c2=O)cc1, the Potency is reported as “inactive”.
With Oc1cc(Cl)cc(Cl)c1Cl the Potency was “inactive”.
For Cc1ccc(-c2ccccc2)cc1, the Potency was “inactive”.
With C/C=C/C=C/COC(=O)C(C)C the Potency was “inactive”.
For CCCCCCCCCCOC(=O)c1ccccc1C(=O)OCCCCCCCC, the Potency was “inactive”.
For C=CC(C)(CCC=C(C)C)OC=O (stereo unspecified), the Potency was “inactive”.
For CC(CO)Oc1ccccc1 (stereo unspecified), the Potency was “inactive”.
In the case of CC(C)=CCC1=C(O)c2ccccc2C(=O)C1=O, the Potency is reported as “inactive”.
For OC12N=C(c3ccccc3)SC1Cc1cc(Cl)ccc12 (stereo unspecified), the Potency was “inactive”.
In the case of O=C(O)c1cc(=O)c2ccccc2o1, the Potency is reported as “inactive”.
For CC(=O)c1ccc(C(C)=O)cc1, the Potency was “inactive”.
With CC[N+](CC)(CC)CCOC(=O)C(C1CCCC1)C1CCCC1 the Potency was “inactive”.
CC(C)(C)CC(C)(C)c1ccc(Nc2ccc(C(C)(C)CC(C)(C)C)cc2)cc1 showed an activity, negative = cytotoxic of -7.48% [at 6.95 µM].
With NC(=O)c1cccc([N+](=O)[O-])c1 the Potency was “inactive”.

Experiment: qHTS assay to identify small molecule agonists of the endoplasmic reticulum stress response signaling pathway (AID 1159516; active means well fitted activation curve with a large enough effect in the signal ratio in the repeat runs, not every such curve was filed as active; the % refers to the signal ratio)
Details: ESRE-bla HeLa, ER stress beta-lactamase reporter, 5 h; series mostly up to 61 µM
How it was run: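 CellSensor ESRE-bla HeLa cells, carrying a beta-lactamase reporter driven by the ER stress response element, were plated overnight and exposed to compounds for 5 hr at 37 C. Reporter activity was read as FRET substrate fluorescence after 2 hr at room temperature.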
With CC(=O)[C@H]1CC[C@H]2[C@@H]3CCC4=CC(=O)CC[C@]4(C)[C@H]3CC[C@]12C the Potency was “inactive”.
With COC(=O)c1ccccc1OC the Potency was “inactive”.
For c1cnccn1, the Potency was “inactive”.
With COc1cc2nc(N3CCN(C(=O)c4ccco4)CC3)nc(N)c2cc1OC the Potency was “inactive”.
In the case of O=[N+]([O-])c1ccc(F)c(Cl)c1, the Potency is reported as “inactive”.
In the case of CCCC[P+](C)(CCCC)CCCC, the Potency is reported as “inactive”.
With Cc1nc2n(c(=O)c1CCN1CCC(c3noc4cc(F)ccc34)CC1)CCCC2 the Potency was “inactive”.
With O[C@@H]([C@H](O)[C@H](O)CBr)[C@H](O)CBr the Potency was “inactive”.
In the case of [Cu+], the Potency is reported as “inactive”.
For Cc1ccc(O)c(O)c1, the Potency was “inactive”.
In the case of O=C(O)c1ccc2cc(C(=O)O)ccc2c1, the Potency is reported as “inactive”.
With CCCCCCOC(=O)C(C)CC (stereo unspecified) the Potency was “inactive”.
In the case of O=[N+]([O-])c1ccc(O)cc1C(F)(F)F, the Potency is reported as “inactive”.
In the case of O=c1[nH]c2ccccc2n1CCCN1CCN(C(c2ccccc2)c2ccccc2)CC1, the Potency is reported as “inactive”.
In the case of C=Cc1cccc(C)c1, the Potency is reported as “inactive”.
With c1ccc(C(O[C@@H]2CCCN(CCc3ccc4c(c3)OCO4)C2)c2ccccc2)cc1 the Potency was “inactive”.
For O=C(/C=C/c1ccc(O)c(O)c1)O[C@@H](C(=O)O)[C@@H](OC(=O)/C=C/c1ccc(O)c(O)c1)C(=O)O, the Potency was “inactive”.
With CCc1cccc(CC)c1NC(=O)CN(CC(=O)O)CC(=O)O the Potency was “inactive”.
With CCO[C@@H]1O[C@H](C(COCc2ccccc2)OCc2ccccc2)[C@H](OCc2ccccc2)[C@H]1O (stereo partly specified) the Potency was “inactive”.
In the case of CCCc1ccc(OCC(=O)N2CCN(C(=O)COc3ccc(CCC)cc3OC)CC2)c(OC)c1, the Potency is reported as “inactive”.
In the case of CCCCCCCC, the Potency is reported as “inactive”.
In the case of COC1=C(OC)C(=O)C(CCCCCCCCCCO)=C(C)C1=O, the Potency is reported as “inactive”.
With CC(C)CCOC(=O)/C=C/c1ccccc1 the Potency was “inactive”.
With CCCCN(CCCC)CC(O)c1cc(Cl)cc2c1-c1ccc(Cl)cc1/C2=C/c1ccc(Cl)cc1 (stereo unspecified) the Potency was “inactive”.
For COc1ccc(-c2coc3cc(O)ccc3c2=O)cc1, the Potency was “inactive”.
For Oc1cc(Cl)cc(Cl)c1Cl, the Potency was “inactive”.
In the case of Cc1ccc(-c2ccccc2)cc1, the Potency is reported as “inactive”.
With C/C=C/C=C/COC(=O)C(C)C the Potency was “inactive”.
For CCCCCCCCCCOC(=O)c1ccccc1C(=O)OCCCCCCCC, the Potency was “inactive”.
With C=CC(C)(CCC=C(C)C)OC=O (stereo unspecified) the Potency was “inactive”.
In the case of CC(CO)Oc1ccccc1 (stereo unspecified), the Potency is reported as “inactive”.
With CC(C)=CCC1=C(O)c2ccccc2C(=O)C1=O the Potency was “inactive”.
In the case of OC12N=C(c3ccccc3)SC1Cc1cc(Cl)ccc12 (stereo unspecified), the Potency is reported as “inactive”.
With O=C(O)c1cc(=O)c2ccccc2o1 the Potency was “inactive”.
For CC(=O)c1ccc(C(C)=O)cc1, the Potency was “inactive”.
With CC[N+](CC)(CC)CCOC(=O)C(C1CCCC1)C1CCCC1 the Potency was “inactive”.
For CC(C)(C)CC(C)(C)c1ccc(Nc2ccc(C(C)(C)CC(C)(C)C)cc2)cc1, the activation was -2.77% [at 6.95 µM].
For NC(=O)c1cccc([N+](=O)[O-])c1, the Potency was “inactive”.
